# In PubChem BioAssay:
# Values joined by “and” are separate entries in the source; they are usually repeats but may differ in a detail not shown here. Equal entries are not always repeated. For part of these data: Results with a measured potency or affinity are listed apart. Where a structure was tested more than once in an assay, its records may differ in their call. Active and inactive are the calls of the source.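 The calls were made as follows, unless noted: active = thallium flux through the channel raised or lowered by more than 3 SD from vehicle-only wells, actives on both sides; inactive = the rest.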
# Assays:
# [1] = blockers of polyQ-driven CASP3 activation – cell-based (AID 1583); conditions: polyglutamine-induced caspase-3 activation, cell assay; stronger effect = higher value;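 tested at 10 µM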
# [2] = yeast 75Q aggregation reduction – 75Q-TubU reporter (AID 1593); conditions: Yeast 75Q polyglutamine aggregation reporter
# [3] = restoration of touch response, mutant HTT neurons – whole organism, C. elegans mechanosensory neurons, N-terminal huntingtin (AID 1599); conditions: C. elegans polyQ-huntingtin mechanosensory neurons, stronger effect = higher value
# [4] = blockers of cytochrome c efflux from mitochondria – biochemical, purified mitochondria (AID 1603); conditions: stronger effect = lower value;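 also: mouse liver mitochondria challenged with calcium chloride; signal normalized to the plate average as 100%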
# [5] = polyglutamine aggregate formation blockers (AID 1604); conditions: polyglutamine-induced protein aggregation inhibition assay; stronger effect = higher value; tested at 2.5 µM
# [6] = glutamate transport activators, MN-1 cells, MN-1 cell line (AID 1612); conditions: MN-1 motor neuron cells, stronger effect = higher value;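 also: tested at 1 µM final; 0% = mean of DMSO vehicle wells on each plate; positive means more glutamate uptake than control and negative means less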
# [7] = 75Q-TubH aggregate inhibition, S. cerevisiae, yeast (AID 1616); conditions: S. cerevisiae 75Q-TubH polyglutamine aggregation suppression; stronger effect = higher value
# [8] = compounds altering viability of human ES cells (AID 493140; call rule not given here;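 also: cells exposed to compounds for four days before counting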); conditions: human embryonic stem cell survival screen; stronger effect = higher value
# [9] = signal quenchers or enhancers, Cy5 substrate/SSB – biochemical, NIH Clinical Collection, E. coli SSB, artefact control for HCV NS3 helicase inhibitor project (AID 743268; call rule not given here); conditions: Cy5-oligo bound E. coli SSB, fluorescence interference
# [10] = modulation of C. elegans fzo-1 (AID 1259413; call rule not given here;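 also: fzo-1 mutant C. elegans worms in liquid wells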); conditions: C. elegans fzo-1 modulator screen, mean read-out; stronger effect = higher value
# [11] = galactose survival enhancers in mitochondrial complex I cybrids – cell-based, galactose medium, ATP luminescence, primary screen (AID 1645843;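 active = z-score of at least 1.8 in each of two replicates, scored against plate mean and spread of sample wells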;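 also: positive z means more ATP and so rescue of galactose-driven cybrid death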); conditions: complex I mutant cybrid cells, 72 h, stronger effect = higher value
# [12] = test system: F380Y/beta1; assay: BK channel mutant inhibitors and activators – cell-based, U2OS BacMam, thallium flux, beta subunits, selectivity assay, profiling panel (AID 1259406); conditions: U2OS BacMam BK variants, at 30 µM;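 also: initial slope of Thallos dye fluorescence rise after thallium is added; log ratio against the mean of 0.3% DMSO vehicle wells on the same plate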
# [13] = test system: F380Y/beta4; assay: as above; conditions: U2OS BacMam BK variants, at 30 µM
# [14] = test system: R275C; assay: as above; conditions: U2OS BacMam BK variants, at 30 µM
# [15] = test system: R275C/beta1; assay: as above; conditions: U2OS BacMam BK variants, at 30 µM
# [16] = test system: R275C/beta2Delta; assay: as above; conditions: U2OS BacMam BK variants, at 30 µM
# [17] = test system: R275C/beta4; assay: as above; conditions: U2OS BacMam BK variants, at 30 µM
# [18] = test system: R275C/Slo1WT/beta2; assay: as above; conditions: U2OS BacMam BK variants, at 30 µM
SMILES,inhibition [1] [%],score [2],rescue above control [3],cytochrome c release ratio [4],inhibition of aggregation [5] [%],glutamate uptake change [6] [%],aggregation suppression score [7],survival [8],fluorescence ratio [9],mean signal [10],z-score [11],log fold change Tl+ flux [12],log fold change Tl+ flux [13],log fold change Tl+ flux [14],log fold change Tl+ flux [15],log fold change Tl+ flux [16],log fold change Tl+ flux [17],log fold change Tl+ flux [18]
CN(C)CCOC(c1ccc(Cl)cc1)c1ccccn1 (stereo not given),-21.2,1.7,-1.97,0.83,44.8,21.1,1.21,2.92 (inactive),1.05 (inactive),244 (inactive),1.09 (inactive),0.0451 (inactive),0.0228 (inactive),0.0106 (inactive),-0.0266 (inactive),0.0559 (inactive),0.0288 (inactive),-0.0144 (inactive)
COc1ccc(OC)c(C(O)CNC(=O)CN)c1 (stereo not given),-17.3,1.3,-4.55,1.63,41.7,-11.6,1.16,18.8 (inactive),1 (inactive),239 (inactive),0.54 (inactive),0.0228 (inactive),0.0115 (inactive),-0.0312 (inactive),-0.0304 (inactive),-0.0183 (inactive),0.00841 (inactive),0.0391 (inactive)
Cc1cn([C@H]2C[C@H](N=[N+]=[N-])[C@@H](CO)O2)c(=O)[nH]c1=O,-8.49,1.46,1.62,1.1,48.1,-23.5,1.12,–,1.05 (inactive),236 (inactive),0.4 (inactive) and 0.685 (inactive),0.0379 (inactive),0.0148 (inactive),-0.0157 (inactive),-0.0324 (inactive),0.0219 (inactive),0.00485 (inactive),0.022 (inactive)
C/C=C/C(=O)N(CC)c1ccccc1C,–,–,–,–,–,–,–,6.17 (inactive),1.05 (inactive),254 (inactive),-0.06 (inactive),-0.0381 (inactive),-0.00302 (inactive),-0.0159 (inactive),-0.0206 (inactive),0.013 (inactive),-0.00282 (inactive),0.00262 (inactive)
COC(=O)Nc1nc2ccc(C(=O)c3ccccc3)cc2[nH]1,-5.42,0.63,-9.11,0.9,83.3,-29.4,0.598,1 (inactive),1.04 (inactive),274 (inactive),0.145 (inactive) and 0.665 (inactive) and -1.08 (inactive),0.0198 (inactive),-0.0277 (inactive),-0.00107 (inactive),0.00663 (inactive),-0.00163 (inactive),-0.0663 (inactive),0.008 (inactive)
Cn1cnc([N+](=O)[O-])c1Sc1ncnc2nc[nH]c12,18.4,0.86,-3.67,0.54,83.1,-23.5,1.11,7.25 (inactive),1.03 (inactive),260 (inactive),-0.21 (inactive) and -1.11 (inactive),-0.0302 (inactive),-0.00991 (inactive),-0.0406 (inactive),0.0023 (inactive),-0.053 (inactive),-0.0246 (inactive),0.0598 (inactive)
Clc1ccc2c(c1)C(N1CCNCC1)=Nc1ccccc1O2,0.62,1.21,6.68,0.82,-0.07,35.9,1.13,–,0.92 (inactive),211 (inactive),-1.01 (inactive) and 0.165 (inactive) and -1.17 (inactive),0.0215 (inactive),0.0652 (inactive),0.021 (inactive),0.123 (active),0.0319 (inactive),0.0104 (inactive),0.0256 (inactive)
Cc1ccccc1C(OCCN(C)C)c1ccccc1 (stereo not given),-34.1,1.23,-6.28,1.72,70.1,36.2,1.25,11.9 (inactive),0.78 (active) and 1.01 (inactive),231 (inactive),-0.455 (inactive) and 0.28 (inactive) and 1.22 (inactive),0.00351 (inactive) and 0.0509 (inactive),0.102 (inactive) and 0.0432 (inactive),0.02 (inactive) and -0.0278 (inactive),0.0357 (inactive) and 0.0895 (inactive),0.0594 (inactive) and 0.0469 (inactive),0.0108 (inactive) and 0.0539 (inactive),0.0116 (inactive) and 0.0357 (inactive)
